High-throughput results deposited in PubChem by Broad Institute.
miR122 inh = miR-122 Renilla sensor signal increase in Huh7, primary screen, miR-122 inhibitor project, cell-based, single point, plate reader. activation (reporter increase), % at 12.5 µM. 340,000 compounds, 0.3% hits. Huh7 miR-122 Renilla luciferase sensor, 48 h; neutral wells = 0, positive control = 100;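 active = mean replicate activation score at least 90 and every replicate individually at or above 90; inconclusive = only one of the two criteria met; inactive = neither criterion met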;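 also: higher luciferase means less miR-122 activity so hits act as miR-122 inhibitors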
NSD2 HMT inh = NSD2 histone methyltransferase inhibitors, primary screen, biochemical, AlphaScreen, single concentration, set 2 | NSD2 peptide methylation, 120 min | inhibition, % at 12.5 µM | 310,000 compounds, 0.54% hits; in the data active = inhibition above about 50%
CASP6 VEID inh = human caspase-6 inhibitors, primary screen, biochemical, VEID-R110 fluorescence, single point, set 2; P55212; purified caspase-6, Z-VEID-R110 cleavage fluorescence; inhibition, % at 12.5 µM; 350,000 compounds, 0.53% hits; AID 686996, 2013;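 active = mean inhibition across replicates at least about 35%, with every replicate also reaching that limit, limit read from the data; inconclusive = only one of the two criteria met; inactive = neither criterion met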;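 also: 0% = median of neutral control wells and 100% = no fluorescence left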
AF4-AF9 inh = inhibitors of AF4 peptide binding to AF9, primary screen, biochemical, AlphaScreen, biotin-AF4 peptide, FLAG-AF9, single point. AID 651704, 2012. Protein AF-9 (Homo sapiens), P42568. 350,000 compounds, 0.47% hits. inhibition, % at 10 µM;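 active = every replicate reaching a set inhibition limit, whatever the replicate mean, cut at about 25% in these data; inconclusive = mean inhibition reaches that limit but some replicates miss it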;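 also: 0% = plate neutral control median and 100% = total signal loss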
RAD52 inh = RAD52 DNA annealing inhibitors, primary screen, biochemical, FRET, single point, set 2 | inhibition, % at 18.7 µM | DNA repair protein RAD52 homolog (Homo sapiens), P43351 | AID 651710, 2012 | recombinant RAD52 DNA annealing, FRET fluorescence | 360,000 compounds, 0.46% hits;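 active = every replicate showing at least 50% inhibition; inconclusive = mean inhibition at least 50% but not in every replicate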
Target sequence (P43351 whole entry, looked up): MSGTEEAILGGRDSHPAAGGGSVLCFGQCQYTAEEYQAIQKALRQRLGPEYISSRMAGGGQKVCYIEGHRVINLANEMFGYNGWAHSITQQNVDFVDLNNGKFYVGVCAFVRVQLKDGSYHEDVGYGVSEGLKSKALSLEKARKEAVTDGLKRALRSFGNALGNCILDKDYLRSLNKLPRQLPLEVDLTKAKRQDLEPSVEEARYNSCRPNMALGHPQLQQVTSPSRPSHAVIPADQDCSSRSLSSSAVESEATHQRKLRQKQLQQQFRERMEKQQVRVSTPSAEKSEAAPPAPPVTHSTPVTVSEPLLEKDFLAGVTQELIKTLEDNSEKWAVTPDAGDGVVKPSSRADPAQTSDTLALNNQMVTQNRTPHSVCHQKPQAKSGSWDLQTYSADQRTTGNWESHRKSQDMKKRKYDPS
DNA binder FP = DNA-binding compounds via dye displacement, dose response, artefact control for RAD52 inhibitor project, biochemical, fluorescence polarization, cherry-pick | shares compounds with RAD52 inh | Salmon sperm DNA/acridine orange FP displacement | AC50, µM | 1,000 compounds, 8% hits;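 active = fitted half-maximal concentration for signal loss at or below twice the highest dose tested, in every separate run, actives reach about 64 µM in these data; inconclusive = runs disagree, or flat partial signal loss, or poor fit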
Active calls of the source: *; i = inactive; u = inconclusive; x = no result given; [ ] = another dose, or the depositor's remark. Hits are enriched below; roughly 1.5% of the tested compounds scored in any of these assays.

SMILES | miR122 inh | NSD2 HMT inh | CASP6 VEID inh | AF4-AF9 inh | RAD52 inh | DNA binder FP
CCCCCc1cc(=O)oc2c(C(CCN3CCCC(C)C3)c3ccc(N(C)C)cc3)c(OC)cc(OC)c12 (configuration not stated) | 5 | x | x | x | x | x
C[C@H](CO)N1C[C@H](C)[C@@H](CN(C)Cc2ccc(C(=O)O)cc2)Oc2ccc(NS(=O)(=O)c3ccc(F)cc3)cc2CC1=O | x | x | 2 | -5 | 1 | x
C[C@H]1CN([C@@H](C)CO)C(=O)Cc2cc(NC(=O)Nc3cccc4ccccc34)ccc2O[C@@H]1CN(C)Cc1ccc2c(c1)OCO2 | -6[16.7 µM] | x | 0 | 1 | 27 | x
O=C(C[C@@H]1C=C[C@H](NS(=O)(=O)c2ccccc2)[C@H](CO)O1)N1CCN(c2ccccc2)CC1 | x | x | 1 | -2 | -21 | x
NCCCC[C@H]1CNC(=S)N1CCCCC1CCCCC1 | -6 | x | -246 | 15 | 86* | i
C[C@H](CO)N1C[C@H](C)[C@@H](CN(C)Cc2ccccc2)OCCCC[C@H](C)Oc2ccc(NS(=O)(=O)c3cn(C)cn3)cc2C1=O | 28[16.7 µM] | x | -2 | -14 | 15 | x
CCCCNC(=S)Nc1cccc2cnccc12 | 20 | 1 | -1 | 2 | -13 | x
CCC(=O)Nc1ccc2c(c1)C(=O)N(C)C[C@H](OC)[C@H](C)CN(C(=O)c1ccc(F)cc1)[C@@H](C)CO2 | 2[16.7 µM] | x | 0 | 1 | -13 | x
NC(=O)CN1CCN(CCN2C(=O)c3cccc4cccc(c34)C2=O)CC1 | 1 | -3 | 0 | 1 | 47 | i
C[C@@H]1CCCCO[C@H](CN(C)C(=O)Nc2ccccc2)[C@@H](C)CN([C@@H](C)CO)C(=O)c2cc(NC(=O)c3ccccc3)ccc2O1 | 4[16.7 µM] | x | 0 | 3 | -27 | x
COC(=O)C[C@@H]1CC[C@H]2[C@@H](COc3ccc(NC(=O)c4cc(F)cc(F)c4)cc3C(=O)N2C)O1 | -17[16.7 µM] | x | x | x | x | x
COc1ccc(NC(=O)Nc2ccc3c(c2)[C@@H]2C[C@@H](CC(=O)N4CCCCC4)O[C@H](CO)[C@@H]2O3)cc1 | -1[16.7 µM] | x | 3 | 2 | -3 | x
COC(=O)C[C@@H]1CC[C@@H]2[C@H](COc3ccc(NS(C)(=O)=O)cc3C(=O)N2C)O1 | -12[16.7 µM] | x | x | x | x | x
CCN1CCN(Cc2ccc(NC(=O)c3cccc(-c4ccc5nc(NC(=O)C6CC6)sc5n4)c3)cc2C(F)(F)F)CC1 | x | x | -8 | 10 | 67* | i
O=C1c2cccc3cc([N+](=O)[O-])cc(c23)C(=O)N1CCN1CCCC1 | x | 13 | 2 | -2 | 82* | 25µM*
COc1ccc(-c2oc3ncnc(NCCCN(C)C)c3c2-c2ccc(OC)cc2)cc1 | -14 | 7 | -2 | u | 85* | i
CCCN1CCN(C(=S)Nc2ccc3nc(N4CCN(CC)CC4)cc(C)c3c2)CC1 | 2 | x | -50 | 7 | 89* | i
CCCCCCCCCCCCCCCC[N+](C)(C)Cc1ccc(F)cc1 | x | x | -196 | 5 | 91* | 26µM*
C[C@H](CO)N1C[C@H](C)[C@H](CN(C)C(=O)Nc2cccc3ccccc23)Oc2ccc(NC(=O)CCN3CCOCC3)cc2CC1=O | 4[16.7 µM] | x | -1 | 2 | -8 | x
COc1cc(/C=N/NC(=O)c2ccc(NS(=O)(=O)c3cccs3)cc2)cc(OC)c1O | 10 | 2 | 8 | 2 | -4 | x
O=C(c1cnccn1)N1CC(=O)N2[C@@H](CO)[C@H](c3ccc(/C=C/c4ccccc4)cc3)[C@@H]2C1 | x | x | 0 | 5 | -2 | x
Cc1cc(N2CCOCC2)nc2ccc(NC(=S)NCCN(C)C)cc12 | -2 | 3 | x | 2 | 43 | x
CN(C)CC/C=C1\c2ccccc2Sc2cc(F)c(Cl)cc21 | x | 15 | -8 | 28* | 63* | i
CCN1CCc2c(sc(NC(=O)c3cc4ccccc4cc3OC)c2C(N)=O)C1 | -14 | 1 | -2 | 11 | 76* | i
OCCCCNCc1ccc(OCc2ccc(Cl)cc2Cl)cc1 | 2 | 5 | -29 | -7 | 66* | i
C[C@H](CO)N1C[C@H](C)[C@@H](CN(C)C(=O)NC2CCCCC2)Oc2c(NC(=O)c3ccc(-c4nccs4)cc3)cccc2C1=O | 2[16.7 µM] | x | -2 | -1 | 2 | x
Cc1ccc(-n2nc(-c3ccco3)cc2C(=O)O)c(C)c1 | x | 29 | x | -1 | -59 | x
